# Reference: PubChem BioAssay (NCATS)
# Records with an inconclusive call do not appear. A call without a number means that no potency is given here. Active and inactive are the calls of the source. Unless noted, calls follow the shape of the dose curve; as a rule, active = well fitted curve in the direction sought with a large enough effect; inconclusive = small, poorly fitted or top-dose-only effect, or another doubt; inactive = no such curve, though single readings can be large; an effect the other way counts as inactive or inconclusive.
# Columns and labels:
# [1] = S16 Schwann cell PMP22 intronic element firefly luciferase assay (AID 624032); also: nearly all actives have a fitted effect of over 30% in size; also: potency is read from the fitted curve at half-maximal effect
# Method in brief: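 Luciferase reporter of PMP22 intronic-element expression in stably transfected S16 rat Schwann cells, read by ONE-Glo luminescence after 24 h compound exposure at 37 C. Activity scaled between DMSO (0%) and positive-control PTC124; concentration-effect curves quality-classified.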
# [2] = S16 Schwann cell PMP22 intronic element beta-lactamase assay (AID 624044; calls by dose curve; also: nearly all actives have a fitted effect of over 15% in size)
# Method in brief: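 Beta-lactamase reporter under a PMP22 intronic regulatory element in stable S16 rat Schwann cells; 24 h compound exposure. 460 nm blue signal normalized between DMSO (0%) and potassium clavulanate, with 535 nm FRET tracking viability; curves classed by r2 and response.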
# [3] = qHTS assay for small molecule agonists of the antioxidant response element (ARE) signaling pathway (AID 651741; active = well fitted activation curve with a large enough effect in the signal ratio; the % refers to the signal ratio)
# Method in brief: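 Beta-lactamase reporter under ARE control in HepG2 cells, 2,000 per well, was induced by 16 h compound treatment at 37 C. Read-out was fluorescence from LiveBLAzer B/G FRET substrate after 2 h at room temperature.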
# [4] = qHTS assay for small molecule activators of the p53 signaling pathway (AID 651743; active = well fitted activation curve with a large enough effect in the signal ratio, not every such curve was filed as active; the % refers to the signal ratio; also: series mostly up to about 92 µM); conditions: HCT-116 p53RE-bla, beta-lactamase FRET ratio, 16 h; activation: hits give high values
# Method in brief: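 After 16 hours compound treatment at 37 C, HCT-116 cells stably expressing p53RE-driven beta-lactamase were loaded with LiveBLAzer B/G FRET substrate for 2 hours at room temperature. Fluorescence intensity served as the p53 activation read-out.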
# [5] = S16 Schwann cell viability assay (CellTiter-Glo assay) (AID 624031); also: nearly all actives have a fitted effect of over 70% in size; also: potency is read from the fitted curve at half-maximal effect
# Method in brief: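 Concentration-effect curves come from CellTiter-Glo luminescence of S16 rat Schwann cells after 24 h compound exposure. Each reading was normalized to DMSO wells (0%) and wells without cells, and curves were ranked by r2 and response magnitude.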
# [6] = target: Glutaminase kidney isoform, mitochondrial (Homo sapiens) (UniProt O94925); assay: qHTS for Inhibitors of Glutaminase (GLS): LOPAC Validation (AID 624146);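 also: glutamate product detected by oxidase and peroxidase coupled Amplex red fluorescence gain; series mostly up to about 46 µM; nearly all actives have a fitted effect of over 60% in size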
# Sequence of Glutaminase kidney isoform, mitochondrial (Homo sapiens) (O94925 whole entry, looked up, canonical isoform): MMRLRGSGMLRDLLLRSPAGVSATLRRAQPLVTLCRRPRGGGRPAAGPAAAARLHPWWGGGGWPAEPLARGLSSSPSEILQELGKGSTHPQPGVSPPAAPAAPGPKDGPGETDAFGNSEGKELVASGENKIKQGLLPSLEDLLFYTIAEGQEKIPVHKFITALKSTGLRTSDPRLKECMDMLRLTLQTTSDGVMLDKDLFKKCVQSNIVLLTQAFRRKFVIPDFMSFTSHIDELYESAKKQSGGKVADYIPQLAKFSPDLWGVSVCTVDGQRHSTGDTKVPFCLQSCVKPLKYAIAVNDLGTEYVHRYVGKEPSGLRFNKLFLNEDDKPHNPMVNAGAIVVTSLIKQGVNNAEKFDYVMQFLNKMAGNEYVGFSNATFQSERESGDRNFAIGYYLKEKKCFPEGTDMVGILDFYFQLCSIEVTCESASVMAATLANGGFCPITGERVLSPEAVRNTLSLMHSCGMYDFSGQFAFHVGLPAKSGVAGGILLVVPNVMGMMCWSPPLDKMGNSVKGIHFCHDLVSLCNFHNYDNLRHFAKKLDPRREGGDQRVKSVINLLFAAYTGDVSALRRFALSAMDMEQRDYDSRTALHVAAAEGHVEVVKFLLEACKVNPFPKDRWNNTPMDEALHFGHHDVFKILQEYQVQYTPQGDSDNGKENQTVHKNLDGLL
# Method in brief: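 hKGA; 45 mM KH2PO4 pH 8.2 + 0.02% Tween-20; cpd via pin tool; 1 mM Gln soln; GluOx/HRP/Amplex Red; RT 30 min; fluor. t0 & final.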
# [7] = qHTS of Trypanosoma Brucei Inhibitors: LOPAC Validation (AID 624147)
# Method in brief: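 Assay buffer: 50 mM TEA pH 7.2, 100 mM KCl, 10 mM MgCl2, 0.05% BSA, 0.01% Tween-20. Pyruvate kinase from T. brucei plus substrate met compound, then ADP (130 uM final). Luminescence was read post 45 min RT.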
# [8] = target: Glucagon-like peptide 1 receptor (Homo sapiens) (UniProt P43220); assay: qHTS of GLP-1 Receptor Agonists: LOPAC Validation (AID 624148);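 also: luminescence from a luciferase reporter switched on by cAMP; higher luminescence signal means agonism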
# Sequence of Glucagon-like peptide 1 receptor (Homo sapiens) (P43220 whole entry, looked up): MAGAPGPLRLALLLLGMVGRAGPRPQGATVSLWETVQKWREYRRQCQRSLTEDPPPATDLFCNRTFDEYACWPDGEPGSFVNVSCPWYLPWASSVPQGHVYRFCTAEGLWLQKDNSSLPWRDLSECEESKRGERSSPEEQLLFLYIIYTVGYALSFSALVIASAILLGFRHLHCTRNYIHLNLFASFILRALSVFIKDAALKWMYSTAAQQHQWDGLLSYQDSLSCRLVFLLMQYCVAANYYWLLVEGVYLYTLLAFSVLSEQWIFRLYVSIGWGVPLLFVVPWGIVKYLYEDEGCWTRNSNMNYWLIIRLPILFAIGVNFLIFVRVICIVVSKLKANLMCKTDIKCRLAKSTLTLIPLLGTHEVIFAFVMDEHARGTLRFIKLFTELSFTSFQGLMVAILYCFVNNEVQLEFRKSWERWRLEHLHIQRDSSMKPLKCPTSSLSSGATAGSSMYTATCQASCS
# Method in brief: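 Agonism scored as increased luciferase luminescence driven by cAMP in HEK293 clones carrying GLP-1R. Cells settled 12 hours, received compound for 4-6 hr at 37 deg C, 5% CO2, and were read after 12 min detection reagent at RT.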
# [9] = qHTS of Nrf2 Activators: LOPAC Validation (AID 624149)
# Method in brief: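 Luciferase signal from ARE activation, read with Steady-Glo after 30 min at room temperature. Compounds were pin-transferred onto AREc32_Fluc cells (1000/well, OPTI-MEM/5% FBS, seeded overnight) and left 24 hr at 37 deg C.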
# [10] = HTS Assay for Allosteric Antagonists of the Human D2 Dopamine Receptor: Hit Validation in HTRF (AID 624455);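 also: stable D1 dopamine receptor cell line scored for blocking the D1 response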
# Method in brief: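 Inhibition of the D1-mediated response was measured by HTRF. Cells used were a line stably expressing the D1 dopamine receptor.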
structure (smiles),measurement,setting,value
NCCNC(=O)c1ccc(Cl)cn1,Potency,[1],inactive
COc1ccccc1N1CCN(CCCCNC(=O)c2ccc(-c3ccc(C(C)=O)cc3)cc2)CC1,Potency,[1],inactive
CO[C@]12C[C@@H](COC(=O)c3cncc(Br)c3)CN(C)[C@@H]1Cc1cn(C)c3cccc2c13,Potency,[1],inactive
same,Potency,[2],inactive
NCCNc1cccc2ccccc12,Potency,[2],inactive
same,Potency,[3],inactive
same,activation,[4],1.04% (inactive)
CN1CCC[C@@H]1CCO[C@](C)(c1ccccc1)c1ccc(Cl)cc1,Potency,[1],inactive
CCN(CC)CCOc1ccccc1C(=O)CCc1ccccc1,Potency,[1],inactive
same,Potency,[2],inactive
CCNC(=O)/C=C/c1cccc(Br)c1,Potency,[1],inactive
CN1CCc2cccc3c2[C@H]1Cc1ccc(O)c(O)c1-3,Potency,[1],14.4 µM (active)
same,Potency,[2],inactive
CN(Cc1ccc(C(C)(C)C)cc1)Cc1cccc2ccccc12,Potency,[1],inactive
same,Potency,[2],inactive
CC(C)=CCOc1ccc(/C=C/C(=O)c2ccc(OCC=C(C)C)cc2OCC(=O)O)cc1,Potency,[5],inactive
same,Potency,[2],inactive
O=C(CCN1CCN2CCCC2C1)N1c2ccccc2Sc2ccc(Cl)cc21 (stereo unspecified),Potency,[1],inactive
same,Potency,[2],inactive
CN1CCN(C2=Nc3ccccc3Sc3ccc(Cl)cc32)CC1,Potency,[1],inactive
CC1(C)OC[C@@H]2O[C@@]3(C(=O)O)OC(C)(C)O[C@H]3[C@@H]2O1,Potency,[3],inactive
C#C[C@]1(O)CC[C@H]2[C@@H]3CCC4=Cc5oncc5C[C@]4(C)[C@H]3CC[C@@]21C,Potency,[5],inactive
same,Potency,[2],inactive
same,activation,[4],-3.96% (inactive)
CCCCCCCCCCCCSCCOCCO,Potency,[5],inactive
same,Potency,[2],inactive
Cc1ccc(-c2ncc(Cl)cc2-c2ccc(S(C)(=O)=O)cc2)cn1,Potency,[5],inactive
same,Potency,[2],inactive
O=C(CN1CCN(Cc2ccc3c(c2)OCO3)CC1)N1c2ccccc2Sc2ccccc21,Potency,[1],12.8 µM (active)
same,Potency,[2],inactive
O=C(Nc1ncc([N+](=O)[O-])s1)c1cccs1,Potency,[1],inactive
same,Potency,[2],inactive
Cl/C(=C\n1cncn1)c1ccc(Cl)cc1Cl,Potency,[1],inactive
Cc1cc(CC(=O)O)c(C)n1-c1ccc(Cl)cc1,Potency,[1],inactive
CN(CCCN1c2ccccc2CCc2ccccc21)CC(=O)c1ccc(Cl)cc1,Potency,[2],inactive
CCC1Nc2cc(Cl)c(S(N)(=O)=O)cc2S(=O)(=O)N1 (stereo unspecified),Potency,[1],inactive
CNCCCCOc1ccccc1Cc1ccccc1,Potency,[5],28.7 µM (active)
same,Potency,[2],inactive
CCCCOC(=O)CC(CC(=O)OCCCC)(OC(C)=O)C(=O)OCCCC,Potency,[3],inactive
same,activation,[4],-5.7% (inactive)
C#C[C@]1(OC(C)=O)CC[C@H]2[C@@H]3CCC4=C/C(=N/O)CC[C@@H]4[C@H]3CC[C@@]21CC,Potency,[1],8.09 µM (active)
C=CCN1CCc2nc(N)sc2CC1,Potency,[1],inactive
O=[N+]([O-])c1cccc(S(=O)(=O)NCCNS(=O)(=O)c2cccc([N+](=O)[O-])c2)c1,Potency,[1],inactive
same,Potency,[2],inactive
CCCCCCCCCCCCCC[N+](C)(C)Cc1ccccc1,Potency,[1],32.2 µM (active)
same,Potency,[2],inactive
CN=C(N)NCCC[C@H](N)C(=O)O,outcome,[6],inactive
same,outcome,[7],inactive
same,outcome,[8],inactive
same,outcome,[9],inactive
same,outcome,[10],inactive
